The whole screen tested about 310,000 compounds, of which about 14,000 (4.5%) showed an effect of 50% or more. The effect is printed as a negative number. Shown is part of a subset that was picked to be rich in strong results.
target: human ether-à-go-go-related gene (hERG) potassium channel (human, UniProt Q12809); assay: primary screen, population patch clamp on CHO cells stably expressing hERG; higher = less effect of the substance
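Also: peak tail current of the secondary pulse compared with the same well before compound.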

Sequence of human ether-à-go-go-related gene (hERG) potassium channel (Q12809 whole entry, looked up): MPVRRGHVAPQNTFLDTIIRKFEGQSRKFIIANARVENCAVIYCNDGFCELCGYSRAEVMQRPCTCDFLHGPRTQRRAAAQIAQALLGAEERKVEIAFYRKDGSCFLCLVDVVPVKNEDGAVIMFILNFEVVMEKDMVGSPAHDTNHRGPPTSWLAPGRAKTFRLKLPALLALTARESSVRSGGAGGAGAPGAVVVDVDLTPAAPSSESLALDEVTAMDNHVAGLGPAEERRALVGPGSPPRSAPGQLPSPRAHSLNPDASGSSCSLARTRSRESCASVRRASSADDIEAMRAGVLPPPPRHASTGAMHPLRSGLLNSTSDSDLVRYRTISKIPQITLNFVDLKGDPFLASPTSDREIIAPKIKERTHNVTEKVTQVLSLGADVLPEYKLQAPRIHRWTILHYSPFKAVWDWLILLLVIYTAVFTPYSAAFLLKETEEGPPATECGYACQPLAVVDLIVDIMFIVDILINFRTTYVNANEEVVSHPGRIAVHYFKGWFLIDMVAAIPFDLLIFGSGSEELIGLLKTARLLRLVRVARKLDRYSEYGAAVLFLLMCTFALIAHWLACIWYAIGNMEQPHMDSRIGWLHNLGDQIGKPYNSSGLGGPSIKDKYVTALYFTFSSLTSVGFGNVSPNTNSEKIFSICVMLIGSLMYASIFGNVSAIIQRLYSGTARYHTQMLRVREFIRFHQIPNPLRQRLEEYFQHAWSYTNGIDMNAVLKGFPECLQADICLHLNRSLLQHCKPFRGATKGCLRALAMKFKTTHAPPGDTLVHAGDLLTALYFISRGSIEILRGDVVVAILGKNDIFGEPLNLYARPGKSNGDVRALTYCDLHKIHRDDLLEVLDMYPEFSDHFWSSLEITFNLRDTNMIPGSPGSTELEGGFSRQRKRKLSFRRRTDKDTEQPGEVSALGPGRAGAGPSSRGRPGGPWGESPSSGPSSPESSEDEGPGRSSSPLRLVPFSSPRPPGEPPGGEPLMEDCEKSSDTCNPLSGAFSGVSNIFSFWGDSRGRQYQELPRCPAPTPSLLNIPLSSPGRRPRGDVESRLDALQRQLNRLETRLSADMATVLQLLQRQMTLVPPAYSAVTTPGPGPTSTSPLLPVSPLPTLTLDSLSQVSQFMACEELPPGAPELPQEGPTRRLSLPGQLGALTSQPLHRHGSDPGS

First: NC(=O)C(c1ccccc1)c1ncc(C(F)(F)F)cc1Cl (stereo not drawn)
Second: O=C(COC(=O)c1cnccn1)Nc1ccc(Cl)cc1C(F)(F)F
The “hERG current change (%, negative = inhibition) at 10uM” value of the first is higher: 4.88% for the first, 0.684% for the second.

First: CC(C)Oc1cccc(C(=O)C2CCCN(C(=O)c3ccoc3)C2)c1 (stereo not drawn)
Second: O=C(COc1ccccc1)N1CCN(C(=O)c2cccc(F)c2)CC1
The “hERG current change (%, negative = inhibition) at 10uM” value of the first is lower: -14.7% for the first, -7.92% for the second.

First: CSc1ccc(CN2CCN(C(=O)CC(C)C)CC2)cc1
Second: CSc1ccc(CN2CCN(C(=O)COc3cccc(C)c3)CC2)cc1
The “hERG current change (%, negative = inhibition) at 10uM” value of the first is higher: 9.42% for the first, -50.3% for the second.

Going from `Cc1cccc(OCC(=O)N2CCN(C(=O)Cc3ccccc3)CC2)c1` to `Cc1cccc(OCC(=O)N2CCN(C(=O)COc3ccc(Cl)cc3)CC2)c1`, the “hERG current change (%, negative = inhibition) at 10uM” value falls from -13.2% to -72.2%.

Going from `COc1ccc(OCC(=O)N2CCN(Cc3ccc(SC)cc3)CC2)cc1.O=C(O)C(=O)O` to `CSc1ccc(CN2CCN(C(=O)COc3ccc(C)cc3)CC2)cc1.O=C(O)C(=O)O`, the “hERG current change (%, negative = inhibition) at 10uM” value falls from -50.9% to -60.4%.

First: O=C(COc1ccc(Cl)cc1)N1CCN(C(=O)c2cccc(F)c2)CC1
Second: COc1ccc(OCC(=O)N2CCN(C(=O)c3cccc(F)c3)CC2)cc1
The “hERG current change (%, negative = inhibition) at 10uM” value of the first is lower: -58.5% for the first, -7.41% for the second.

Compared with `Cc1cccc(OCC(=O)N2CCOCC2)c1`, `Cc1cccc(OCC(=O)N2CCN(S(C)(=O)=O)CC2)c1` is lower in “hERG current change (%, negative = inhibition) at 10uM” value: 15.5% for the first, 11.2% for the second.

First: Cc1cccc(OCC(=O)N2CCN(Cc3cccnc3)CC2)c1.O=C(O)C(=O)O
Second: Cc1ccc(OCC(=O)N2CCN(Cc3cccnc3)CC2)cc1.O=C(O)C(=O)O
The “hERG current change (%, negative = inhibition) at 10uM” value of the first is lower: -3.95% for the first, 17.7% for the second.

Compared with `COc1ccc(OCC(=O)N2CCN(C(C)C)CC2)cc1.O=C(O)C(=O)O`, `Cc1ccc(OCC(=O)N2CCN(Cc3ccc4c(c3)OCO4)CC2)cc1.O=C(O)C(=O)O` is lower in “hERG current change (%, negative = inhibition) at 10uM” value: 6.62% for the first, -15.7% for the second.

First: O=C(CS(=O)(=O)c1ccc(F)cc1)Nc1nnc(-c2cccs2)o1
Second: CN(C)S(=O)(=O)c1ccc(C(=O)Nc2nnc(-c3ccco3)o2)cc1
The “hERG current change (%, negative = inhibition) at 10uM” value of the first is higher: 13.3% for the first, 12.4% for the second.

Compared with `CCOC(=O)N1CCN(C(=O)C(NC(=O)c2ccc(CC)cc2)C(C)C)CC1` (stereo not drawn), `CCc1ccc(C(=O)NC(=S)NCc2cccnc2)cc1` is lower in “hERG current change (%, negative = inhibition) at 10uM” value: -19.5% for the first, -40.7% for the second.

Compared with `COc1cc(N2C(=O)CC(=O)NC2=O)cc(OC)c1OC`, `COc1cc(C(=O)N[C@@H](Cc2c[nH]c3ccccc23)C(=O)O)cc(OC)c1OC` is lower in “hERG current change (%, negative = inhibition) at 10uM” value: 17.1% for the first, -53.1% for the second.

First: COCCCNC(=O)CCCCCNS(=O)(=O)c1ccc(Br)cc1
Second: Cn1c(=O)oc2cc(S(=O)(=O)CCC(=O)NCCc3ccccc3)ccc21
The “hERG current change (%, negative = inhibition) at 10uM” value of the first is lower: -21.4% for the first, 7.46% for the second.

Going from `CC(=O)Nc1ccc(/C=C/C(=O)c2ccccc2)cc1` to `O=C(NC(Cc1c[nH]c2ccccc12)C(=O)O)c1ccccc1` (stereo not drawn), the “hERG current change (%, negative = inhibition) at 10uM” value falls from 9.09% to 1.22%.

Going from `Cc1ccccc1NC(=O)c1ccc(S(=O)(=O)C(F)F)cc1` to `COc1ccc(C(=O)NC(Cc2c[nH]c3ccccc23)C(=O)O)cc1` (stereo not drawn), the “hERG current change (%, negative = inhibition) at 10uM” value rises from -27.6% to 12.4%.

Compared with `CN(C)S(=O)(=O)c1cccc(-c2cn3cc(Cl)ccc3n2)c1`, `Nc1ccc(Cl)c[n+]1Cc1cccc2cccnc12.[Br-]` is lower in “hERG current change (%, negative = inhibition) at 10uM” value: 7.03% for the first, -46.1% for the second.

Compared with `Cc1cccc(C(=O)OCC(=O)NC(=O)Cc2ccccc2)c1O`, `COc1ccc(CNCCc2c[nH]c3ccccc23)cc1OC.O=C(O)C(=O)O` is lower in “hERG current change (%, negative = inhibition) at 10uM” value: 13.8% for the first, -28% for the second.

Compared with `COc1ccccc1N1CCN(C(=O)COc2cc(C)cc(C)c2)CC1`, `COc1ccccc1N1CCN(C(=O)COc2ccc(Cl)cc2)CC1` is lower in “hERG current change (%, negative = inhibition) at 10uM” value: 10.8% for the first, -68.5% for the second.

Compared with `COc1ccccc1OCC(=O)N1CCN(c2ccccc2OC)CC1`, `OCc1ccccc1OCCCOc1cccc2cccnc12` is lower in “hERG current change (%, negative = inhibition) at 10uM” value: 1.3% for the first, -3.4% for the second.

First: CCc1nnc(NC(=O)CN2C(=O)NC3(CC(C)CC(C)(C)C3)C2=O)s1 (stereo not drawn)
Second: Cc1ccc2c(CC(=O)NC3CCS(=O)(=O)C3)coc2c1C (stereo not drawn)
The “hERG current change (%, negative = inhibition) at 10uM” value of the first is higher: 7.29% for the first, 1.78% for the second.

First: O=C1NC(=O)N(c2ccccc2)C1=O
Second: CC(C(=O)NCc1ccccc1Cl)n1cc([N+](=O)[O-])cn1 (stereo not drawn)
The “hERG current change (%, negative = inhibition) at 10uM” value of the first is higher: 19.9% for the first, 4.65% for the second.

First: CC(C)(C)C(=O)Nc1ccc(NC(=O)C(C)(C)C)cc1
Second: COc1ccc(CNCCc2c[nH]c3ccccc23)c(OC)c1C.O=C(O)C(=O)O
The “hERG current change (%, negative = inhibition) at 10uM” value of the first is higher: -6.63% for the first, -60.3% for the second.

Compared with `O=C(Nc1cccc(Br)c1)c1ccc(CN2CCc3ccccc3C2)cc1`, `O=S(=O)(Cc1cc(NCc2ccccc2)nc(-c2ccncc2)n1)c1ccccc1` is higher in “hERG current change (%, negative = inhibition) at 10uM” value: -1.55% for the first, 20.3% for the second.

Going from `Nc1ccc(Br)c[n+]1Cc1cccc2cccnc12.[Br-]` to `Cc1cc(C[n+]2cc(Br)ccc2N)c2ncccc2c1.[Br-]`, the “hERG current change (%, negative = inhibition) at 10uM” value falls from -51.6% to -68%.

Compared with `Nc1scc[n+]1Cc1cccc2cccnc12.[Br-]`, `Nc1scn[n+]1Cc1cccc2cccnc12.[Br-]` is higher in “hERG current change (%, negative = inhibition) at 10uM” value: -12.3% for the first, -11.1% for the second.

Going from `Cc1cc(C[n+]2cc(Cl)ccc2N)c2ncccc2c1.[Br-]` to `Cc1cc(CSc2nc(C)cc(=O)[nH]2)c2ncccc2c1`, the “hERG current change (%, negative = inhibition) at 10uM” value rises from -48.1% to -3.07%.

Going from `Nc1sc(-c2ccccc2)n[n+]1Cc1cccc2cccnc12.[Br-]` to `COc1cccc(CNCCc2c[nH]c3ccccc23)c1OCc1ccccc1.Cl`, the “hERG current change (%, negative = inhibition) at 10uM” value rises from -66.7% to -47%.

First: Cc1noc(C)c1CSCC(=O)Nc1cc(Cl)ccc1N1CCCCC1
Second: CCN(CC)S(=O)(=O)c1ccc(NC2c3ccccc3C(=O)N2CCN2CCOCC2)cc1 (stereo not drawn)
The “hERG current change (%, negative = inhibition) at 10uM” value of the first is higher: 1.96% for the first, -37% for the second.

Going from `Cc1ccc2cc3c(NS(=O)(=O)c4cccc5nonc45)nn(CC(C)C)c3nc2c1` to `COc1cc(C)c(CNCCc2c[nH]c3ccccc23)cc1C.O=C(O)C(=O)O`, the “hERG current change (%, negative = inhibition) at 10uM” value falls from 9.9% to -36.9%.

First: COc1cccc(CNCCc2c[nH]c3ccccc23)c1OCc1ccccc1F.Cl
Second: COc1cc(CNCCc2c[nH]c3ccccc23)ccc1OCc1ccccc1F.Cl
The “hERG current change (%, negative = inhibition) at 10uM” value of the first is lower: -55.8% for the first, -52% for the second.

Going from `COc1ccc(CNCCc2c[nH]c3ccccc23)c(OC)c1OC.O=C(O)C(=O)O` to `COc1cccc(CNCCc2c[nH]c3ccccc23)c1OC.Cl`, the “hERG current change (%, negative = inhibition) at 10uM” value falls from -7.44% to -11.1%.

With `COc1cc(CNCCc2c[nH]c3ccccc23)ccc1OCc1ccc(F)cc1.Cl` the “hERG current change (%, negative = inhibition) at 10uM” value was -48.4%.
